Screening results as filed in PubChem BioAssay.
mHTT-CaM PPI inh: mHTT-calmodulin interaction abrogation | P42858 | AlphaScreen His-mHTT/GST-CaM binding, luminescence | inhibition, % at 15 µM | 190,000 compounds, 3.6% hits | AID 1671202;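 also: 0% = both proteins with DMSO and 100% = one protein alone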
Pf apPOL block: Pf-apPOL DNA polymerase inhibition. Recombinant Pf-apPOL, molecular beacon fluorescence, 1.5 h. inhibition, % at 10 µM. 210,000 compounds, 0.25% hits
* = called active by the depositor; . = not tested or not shown. Shown are actives, neighbours in structure and some others; about 3.6% of the full set was active somewhere. Rule as the data show it: active = inhibition above about 50%; inactive = the rest.

SMILES	mHTT-CaM PPI inh	Pf apPOL block
O=C(O)c1ccc(CNC(=O)c2cocc2C(=O)O)o1	3	-10
C=CCOc1c(Br)cc(/C=C2\C(=O)ON=C2C)cc1OC	21	-2
O=C1c2ccccc2C(=O)N1c1ccc(N2C(=O)c3ccccc3C2=O)c(Cl)c1	20	0
O=c1c2cccc3c2c(nn1Cc1ccccc1Cl)-c1ccccc1-3	-14	-3
C=C(C)c1ccccc1NC1=NS(=O)(=O)c2ccccc21	-3	-10
Cn1c(N2CCC(C(=O)N3CCN(Cc4ccccc4)CC3)CC2)cc(=O)n(C)c1=O	38	1
CC(C)NC1CCCc2c1[nH]c1ccc([N+](=O)[O-])cc21 (stereo not drawn)	12	-3
O=C1CC[C@@H](OCc2ccccc2)CCN1CC[C@H](Sc1ccccc1)c1ccccc1	59*	-1
CC1CCN(C(=O)c2ccc(Cl)c(Cl)c2)CC1	-13	-11
COc1cccc(C2C3CN(Cc4ccccc4)CC=C3C(C(=O)O)=C(N)C2(C#N)C#N)c1 (stereo not drawn)	47	94*
CCOc1ccccc1/C=C1\C(=O)Nc2ccc(F)cc21	96*	-7
Cc1ccc(S(=O)(=O)Nc2cccc3ccc(C)nc23)cc1	1	-8
COC(=O)c1ccc(CN2CCN(c3cccc(C)c3)C(=O)C2C)cc1 (stereo not drawn)	-1	-2
CC1CCCN(C(=O)c2cc3cc4ccc(Cl)cc4nc3o2)C1 (stereo not drawn)	-6	-5
CCC(Br)C1=NS(=O)(=O)c2ccccc2N1 (stereo not drawn)	-3	-6
CCCC1(C)N=C(c2ccc(Cl)cc2)CC(c2cccc(OC)c2O)N1 (stereo not drawn)	88*	-7
COc1ccc(/C=c2\sc3nc(-c4ccc(Br)cc4)nn3c2=O)cc1OC	-4	1
CC(C)c1ccc(CNC(=O)C(=O)NCc2ccncc2)cc1	0	-2
CCOc1ccc(N=c2scc(-c3ccc(S(=O)(=O)N4CCCC4)cc3)n2CC)cc1	4	-3
Cc1nc(C)c(-c2csc(Nc3ccc(N)cc3)n2)s1	87*	-23
CC1CCc2c(sc(NC(=O)c3cnccn3)c2C(N)=O)C1 (stereo not drawn)	10	-3
N#CC1C(c2ccc3ccccc3n2)=CN(CC(=O)c2ccc([N+](=O)[O-])cc2)c2ccccc21 (stereo not drawn)	32	75*
CCCNC(=O)N1CCC2(CC1)c1cccn1-c1ccc(C)cc1N2CC	100*	4
Cc1sc2cc(C(=O)N3CCN(c4ccccn4)CC3)[nH]c2c1CN1CCCC1	46	-2
N=Nc1[nH]c(N)c2ccccc12	94*	-4
SMILES	mHTT-CaM PPI inh	Pf apPOL block
Cc1ncsc1CN1CCC(c2nc(-c3ccccc3)no2)C1 (stereo not drawn)	18	0
CN(CCNC(=O)C1CCN(c2nc3cccnc3s2)CC1)Cc1ccccc1	-12	-7
CC1=NN(C(=O)COc2ccc(Cl)c(C)c2)C(O)(C(F)(F)F)C1 (stereo not drawn)	20	-9
Cc1c(Cl)cccc1NC(=O)N1CCc2nc[nH]c2C1	-8	-2
O=C(O)CCCC(=O)Nc1nc2nccc(-c3ccccc3)n2n1	82*	-2
COc1cc(/C=C(\C#N)c2nc3ncc(Br)cc3[nH]2)ccc1O	55*	-7
c1cc(-c2noc(-c3cccc4[nH]ccc34)n2)cc(-c2ccn[nH]2)c1	62*	4
O=C1NC(=Nc2ccccc2Cl)S/C1=C/c1cc2c(cc1Br)OCO2	55*	0
COc1ccccc1N1CCN(CC(O)COC2CC(C)CC(C)(C)C2)CC1 (stereo not drawn)	3	-6
CCOc1cccc2sc(NC(=O)c3ccc(S(=O)(=O)N4CCCC4)cc3)nc12	1	2
O=C(CN1CCN(S(=O)(=O)c2cc(Cl)ccc2Cl)CC1)Nc1ccc(F)c(F)c1	8	-5
O=C(NCCc1ccccc1)C1CCN(Cc2ccccc2)CC1	-1	9
CCOc1ccc(NC2=C(N3CCCCC3)C(=O)c3ccccc3C2=O)cc1	96*	8
Cc1cc(C)cc(N2C(=O)C3N=NN(c4ccc(Br)c(C)c4)C3C2=O)c1 (stereo not drawn)	5	-2
Cc1nc(C2CCN(Cc3cccs3)CC2)n[nH]1	-10	-4
O=C(c1ccc(Cn2ccnc2)cc1)N1CCC(c2nnc(-c3ccc(F)cc3)o2)CC1	-11	-9
CS(=O)(=O)N1CCc2cc(NC(=O)Nc3ccc(Br)cc3)ccc21	1	-5
Cc1cc(C2C(C#N)=C(N)N(c3ccc(F)cc3)C3=C2C(=O)CCC3)c(C)s1 (stereo not drawn)	12	-2
N=c1n(CC(=O)c2ccccc2)c2ccccc2n1Cc1ccccc1	-5	-2
COC(=O)c1sccc1NC(=O)N1CCCC1c1nc(-c2ccccc2)no1 (stereo not drawn)	0	-2
O=C(C=Cc1ccc2c(c1)OCO2)c1ccc(Cl)c(Cl)c1	0	0
OCCN(CCO)c1ccccc1	.	-16
CCN(CC)CCC(c1ccc2c(c1)OCO2)c1c(OC)cc(OC)c2c(C)cc(=O)oc12 (stereo not drawn)	30	-14
CC1=NN(c2ccc(C)c(C)c2)C(=O)/C1=C/c1ccc([N+](=O)[O-])cc1	53*	3
CCOc1cc2c(cc1OCC)C(CN1C(=O)c3ccccc3C1=O)=NCC2	9	-2
SMILES	mHTT-CaM PPI inh	Pf apPOL block
COc1cccc(C(=O)N2CCN=C2SC)c1OC	5	-3
O=S1(=O)N[C@H](Cc2ccccc2)COc2cccc(N3CCN(Cc4ccccc4F)CC3)c21	62*	-6
C=CCc1cc(OC)ccc1OCC(O)CN1CCN(c2ccccc2F)CC1 (stereo not drawn)	14	1
Cc1cccc(OCC(=O)N2CCc3[nH]ncc3C2)c1	24	-9
Cc1c(NC(=O)Cc2ccc(F)cc2)cccc1-n1cnnn1	-17	-3
N#CC(N)=C(C#N)N=Cc1ccccc1[N+](=O)[O-]	.	-2
O=C(NC1CCCC1)c1nn2c(C(F)(F)F)cc(-c3ccco3)nc2c1Br	0	3
O=C(Nc1nccs1)c1ccc(NC(=O)c2ccccc2-c2ccccc2C(=O)O)cc1	84*	-1
COc1ccccc1-c1nc(C2CCN(C(=O)c3ccoc3)CC2)no1	4	-2
CCc1[nH]nc(-c2cc(OC)ccc2OC)c1NC(C)=O	7	0
Cc1ccc(C(c2ccc(C)o2)c2cc(Br)cc([N+](=O)[O-])c2O)o1	42	4
Cc1cccc(-n2c(SCc3ccc(Cl)cc3)nc3[nH]ncc3c2=O)c1	79*	-16
COC(=O)c1ccc(NS(=O)(=O)c2ccc3[nH]c4c(c3c2)CCCCC4)cc1	68*	-1
CC(C)CN1CCn2cc(C(=O)N3CCN(c4ccc(Cl)cc4)CC3)nc2C1	92*	-9
CC1CCC2(CC1)N=C(c1ccccc1)C(=O)N2CC(=O)Nc1ccc(F)c(F)c1 (stereo not drawn)	76*	-7
Cc1ccc(S(=O)(=O)N=C2C=C(Nc3cccc(C(=O)O)c3)C(=O)c3ccccc32)cc1	62*	4
Cc1ccc(C)c(OCC(=O)N2CCC(C(N)=O)CC2)c1	0	-5
